Experimental data reported in PubChem BioAssay AID504734 (The Scripps Research Institute Molecular Screening Center, 2011).
About 730 (0.21%) of roughly 340,000 compounds were called active. The entries come from a sample that favours actives as a whole. Unmarked numbers belong to inactive results.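 Rule for the calls: active = inhibition above the mean over all tested compounds plus 3 SD (cut at about 21% in these data); inactive = the rest.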

target: Toll-like receptor 9 (Homo sapiens) + Myeloid differentiation primary response protein MyD88 (Homo sapiens) (UniProt Q9NR96+Q99836); assay: inhibitors of TLR9-MyD88 association in cells, primary screen, cell-based, CHO, BLA complementation, fluorescence (AID 504734); details: CHO BLA complementation TLR9-MyD88, CCF4 FRET ratio; at 4.98 µM; hits give high values;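 note: 0% = DMSO only wells and 100% = clavulanate BLA inhibitor control wells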
Sequence (Q99836 whole entry, looked up): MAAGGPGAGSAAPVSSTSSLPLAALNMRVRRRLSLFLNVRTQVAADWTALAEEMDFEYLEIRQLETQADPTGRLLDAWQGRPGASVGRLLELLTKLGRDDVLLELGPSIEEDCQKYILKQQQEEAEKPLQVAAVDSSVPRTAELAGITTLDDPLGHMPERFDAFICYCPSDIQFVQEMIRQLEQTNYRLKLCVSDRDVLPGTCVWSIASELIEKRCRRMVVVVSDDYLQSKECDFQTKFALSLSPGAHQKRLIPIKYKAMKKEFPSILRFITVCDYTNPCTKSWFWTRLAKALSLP
Sequence (Q9NR96 whole entry, looked up): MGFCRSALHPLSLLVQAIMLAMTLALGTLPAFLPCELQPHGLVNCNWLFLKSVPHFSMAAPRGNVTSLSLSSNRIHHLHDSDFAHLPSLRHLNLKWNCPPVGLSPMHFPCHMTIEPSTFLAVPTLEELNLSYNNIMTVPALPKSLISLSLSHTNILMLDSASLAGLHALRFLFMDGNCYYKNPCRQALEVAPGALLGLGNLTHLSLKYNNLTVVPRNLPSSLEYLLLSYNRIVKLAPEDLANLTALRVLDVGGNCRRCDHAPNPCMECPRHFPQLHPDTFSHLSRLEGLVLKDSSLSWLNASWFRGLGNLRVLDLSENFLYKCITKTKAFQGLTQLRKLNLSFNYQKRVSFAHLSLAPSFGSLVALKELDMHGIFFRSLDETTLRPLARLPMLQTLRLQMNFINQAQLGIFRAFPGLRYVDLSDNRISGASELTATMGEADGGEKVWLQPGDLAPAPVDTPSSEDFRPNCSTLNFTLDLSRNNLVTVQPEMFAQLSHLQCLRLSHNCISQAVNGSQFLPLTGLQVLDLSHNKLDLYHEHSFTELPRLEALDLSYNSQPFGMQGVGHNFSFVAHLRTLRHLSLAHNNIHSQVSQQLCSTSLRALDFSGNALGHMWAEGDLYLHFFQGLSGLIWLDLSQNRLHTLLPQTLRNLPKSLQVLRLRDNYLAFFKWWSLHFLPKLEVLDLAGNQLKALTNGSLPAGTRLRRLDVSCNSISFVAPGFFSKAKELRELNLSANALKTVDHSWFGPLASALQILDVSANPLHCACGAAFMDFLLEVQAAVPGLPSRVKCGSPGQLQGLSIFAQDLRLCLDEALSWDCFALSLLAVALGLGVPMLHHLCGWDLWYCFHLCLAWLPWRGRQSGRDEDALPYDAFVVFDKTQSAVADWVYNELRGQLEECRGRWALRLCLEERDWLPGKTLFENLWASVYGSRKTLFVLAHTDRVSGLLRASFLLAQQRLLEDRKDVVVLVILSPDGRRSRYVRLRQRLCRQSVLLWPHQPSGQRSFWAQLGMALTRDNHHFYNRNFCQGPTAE

**Q.** Which inhibition does the source give for CN(O)C(=S)c1ccccc1 here?
**A.** 21.8% (active)

**Q.** With O=Cc1cn(-c2ccccc2)nc1-c1ccccn1 as the compound, how does the inhibition read?
**A.** -5.05%

**Q.** With C[C@H]1CN([C@@H](C)CO)C(=O)CCCn2cc(nn2)CO[C@@H]1CN(C)S(=O)(=O)c1cccs1 as the compound, how does the inhibition read?
**A.** -3.23%

**Q.** How did the inhibition turn out when COc1ccc(NC(=O)CN2C(=O)NC(C)(c3ccccc3)C2=O)cn1 (stereo not given) was run?
**A.** 4.63%

**Q.** CC1(C)CCc2nc(SCc3ccccc3)c(C#N)cc2C1 was tested. Which inhibition did it give?
**A.** -6.7%

**Q.** Which inhibition does the source give for COc1cc(/C=C2\CCCc3c2nc2ccccc2c3C(=O)O)cc(Cl)c1O here?
**A.** -7.09%

**Q.** How did the inhibition turn out when NS(=O)(=O)c1ccc(CNC(=O)c2cc(S(=O)(=O)N3CCOCC3)ccc2N2CCCC2)cc1 was run?
**A.** -5.7%

**Q.** How did the inhibition turn out when Cc1ccc(S(=O)(=O)N2C[C@]3(O)C[C@@H]4C(=O)N(c5ccccc5)C(=O)[C@@H]4C[C@]3(OC(=O)NC3CC3)C2)cc1 was run?
**A.** -0.67%

**Q.** With O=C(NCCc1cccc(F)c1)C1CC(O)CN1C(=O)Nc1ccccc1 (stereo not given) as the compound, how does the inhibition read?
**A.** -5.73%

**Q.** CC(C)CCOc1ccc(C(=O)Nc2cc(S(=O)(=O)N3CCOCC3)ccc2N2CCOCC2)cc1 was tested. Which inhibition did it give?
**A.** 3.89%

**Q.** For CCN1CCN(CCNC(=O)c2ccc3c(c2)NC(=O)/C(=C\c2cccc(Cl)c2)S3)CC1, which inhibition is on record?
**A.** 13.2%

**Q.** Which inhibition does the source give for Cc1cc(C)nc(SCc2cn3c(C)cc(C)nc3n2)n1 here?
**A.** -17%

**Q.** Cc1cc(C)cc(NC(=O)CCN2C(=O)c3ccccc3C2=O)c1 was tested. Which inhibition did it give?
**A.** -4.31%

**Q.** With COc1ccc(NC(=O)CCCOc2ccc(C(C)=O)cc2)cc1S(=O)(=O)N1CCCCC1 as the compound, how does the inhibition read?
**A.** -6.11%

**Q.** How did the inhibition turn out when O=C1NC(=O)C2C1C(c1ccc([N+](=O)[O-])cc1)=NN2Cc1ccccc1 (stereo not given) was run?
**A.** 27.8% (active)

**Q.** With COc1ccc(NS(=O)(=O)c2ccc(NC(=S)NC(=O)/C=C/c3ccc(C)cc3)cc2)nn1 as the compound, how does the inhibition read?
**A.** 4.17%

**Q.** COc1ccc(C2CC(c3cccs3)=NN2c2nc(C)c(C(C)=O)s2)cc1OC (stereo not given) was tested. Which inhibition did it give?
**A.** -3.47%

**Q.** With Cn1cnnc1SCc1nnc(-c2ccccc2Br)o1 as the compound, how does the inhibition read?
**A.** -5.92%

**Q.** With O=C(CSc1ncn[nH]1)Nc1nc2c(F)c(F)c(F)cc2s1 as the compound, how does the inhibition read?
**A.** -0.11%

**Q.** Which inhibition does the source give for Cn1ncc([N+](=O)[O-])c1C(=O)Nc1cc(Cl)ccc1Cl here?
**A.** -11.5%

**Q.** For CCCCCCNC(=O)O[C@]12C[C@@H](C(=O)OC)[C@@H](C(=O)OC)C[C@@]1(O)CN(S(=O)(=O)c1ccc(C)cc1)C2, which inhibition is on record?
**A.** -7.21%

**Q.** CCOC(=O)C(C(=O)c1ccccc1)C(c1ccccc1)c1nccc2ccccc12 (stereo not given) was tested. Which inhibition did it give?
**A.** -3.27%

**Q.** COc1ccc(-c2nn(-c3ccccc3)cc2C(=O)Nc2nccs2)cc1OC was tested. Which inhibition did it give?
**A.** 7.8%

**Q.** Which inhibition does the source give for C[C@@H]1CN([C@@H](C)CO)S(=O)(=O)c2ccc(-c3ccc(C(=O)N(C)C)cc3)cc2O[C@@H]1CN(C)Cc1ccccc1C(=O)O here?
**A.** -6.78%

**Q.** How did the inhibition turn out when C[C@@H]1CN([C@@H](C)CO)C(=O)c2c(c3ccccc3n2C)-c2ccccc2CO[C@H]1CN(C)C(=O)C1CC1 was run?
**A.** -4%

**Q.** With CC(=O)Nc1ccc(SCC(=O)NC(=O)c2ccc(Cl)cc2)cc1 as the compound, how does the inhibition read?
**A.** -11.6%

**Q.** With COc1ccc(OC)c(N=Cc2c(O)[nH]c3ccccc23)c1 as the compound, how does the inhibition read?
**A.** 41.1% (active)

**Q.** For COc1cc(/C=C(\C#N)c2nc3c(s2)CC(C)CC3)ccc1O (stereo not given), which inhibition is on record?
**A.** 21.5% (active)

**Q.** CNC(=O)C1CN(C(=O)c2cccc(S(=O)(=O)N3CCc4ccccc43)c2)c2ccccc2O1 (stereo not given) was tested. Which inhibition did it give?
**A.** 2.33%

**Q.** CC1C(=O)N(Cc2cn(Cc3ccco3)nn2)CCS(=O)(=O)N1Cc1ccc(-c2cccc(CO)c2)cc1 (stereo not given) was tested. Which inhibition did it give?
**A.** -1.07%

**Q.** With CCCCCCn1c(=O)n2n(c1=O)C[C@]1(OC(=O)NCc3ccc(OC)c(OC)c3)CN(S(=O)(=O)c3ccc(C)cc3)C[C@]1(O)C2 as the compound, how does the inhibition read?
**A.** -2.87%

**Q.** With Cc1ccc(S(=O)(=O)N2CCCCC2)cc1NC(=O)CCNC(=O)c1ccccc1Cl as the compound, how does the inhibition read?
**A.** -7.91%

**Q.** CN1OC[C@@H]2CN(S(=O)(=O)c3cccc(C(F)(F)F)c3)[C@H](c3ccc(-c4cc5ccccc5o4)cc3)C[C@@H]21 was tested. Which inhibition did it give?
**A.** -0.31%

**Q.** How did the inhibition turn out when O=C1C(Cl)=C(Oc2ccccc2)C(=O)c2ccccc21 was run?
**A.** 56.9% (active)

**Q.** Which inhibition does the source give for COc1ccccc1CSc1ncc(-c2ccc([N+](=O)[O-])cc2)[nH]1 here?
**A.** 21.5% (active)

**Q.** Which inhibition does the source give for O=C(c1c(Cl)nc2sccn12)N1CCCc2ccccc21 here?
**A.** -2.96%

**Q.** With COc1ccccc1C(=O)NC(=S)Nc1ccc(N2CCOCC2)cc1 as the compound, how does the inhibition read?
**A.** -9.36%

**Q.** Cc1ccc(C(=O)N2CCCc3ccccc32)c(Cl)c1 was tested. Which inhibition did it give?
**A.** -5.91%

**Q.** CCOc1cccc(=O)c2c(C)n(CC3CCCO3)c(C)c12 (stereo not given) was tested. Which inhibition did it give?
**A.** 1.31%

**Q.** How did the inhibition turn out when O=[N+]([O-])c1ccc(N/N=C/c2ccccc2)cc1 was run?
**A.** 21.1% (active)

**Q.** With COc1ccc(S(=O)(=O)N2CCN(CC(=O)N3CCNC3=O)CC2)cc1OC as the compound, how does the inhibition read?
**A.** 7.47%

**Q.** Which inhibition does the source give for COc1ccc(NC(=O)/C(Cl)=C(/Cl)S(=O)Cc2ccc(C)cc2)cn1 (stereo not given) here?
**A.** 36.2% (active)

**Q.** How did the inhibition turn out when CCOC(=O)c1c(NC(=S)SC)sc(C(=O)N2CCc3ccccc3C2)c1C was run?
**A.** -0.74%

**Q.** C[C@H]1Cn2cnc(C(=O)N[C@H](C)c3ccccc3)c2C(=O)N1 was tested. Which inhibition did it give?
**A.** -9.33%

**Q.** NS(=O)(=O)c1ccc(NC(=O)COC(=O)c2c3c(nc4ccccc24)/C(=C\c2ccc4c(c2)OCO4)CCC3)cc1 was tested. Which inhibition did it give?
**A.** 25.9% (active)
